Read-out in experiment [1]: Thrombomodulin, THBD (gene 7056)
Briefly: BSK_3C_Thrombomodulin: BioMAP Diversity Plus: 3C Assay for Thrombomodulin Biomarker Activity (AID 2283029). The following applies: primary human endothelial cells (HUVEC); actives raise or lower the signal. A digest of the protocol:
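Thrombomodulin ELISA, human primary HUVEC, 24 h post-dose; data fitted in both directions relative to DMSO.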

Read-out in experiment [2]: Urokinase-type plasminogen activator receptor (uPAR), PLAUR (gene 5329)
In words: BSK_4H_uPAR: BioMAP Diversity Plus: 4H Assay for Urokinase-type plasminogen activator receptor (uPAR) Biomarker Activity (AID 2283030). To be noted: primary human endothelial cells (HUVEC); actives raise or lower the signal. A digest of the protocol:
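Primary human umbilical vein endothelial cells were exposed to chemical for 24 h before cell-surface uPAR was quantified by ELISA. Activity was fitted bidirectionally against the DMSO negative control baseline.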

Read-out in experiment [3]: Vascular endothelial growth factor receptor 2 (Homo sapiens) (UniProt P35968)
In words: BSK_4H_VEGFRII: BioMAP Diversity Plus: 4H Assay for Vascular endothelial growth factor receptor 2 (VEGFR2) Biomarker Activity (AID 2283031).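 On AC50: cell-surface VEGFR2 protein level quantified by ELISA.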 To be noted: primary human endothelial cells (HUVEC); actives raise or lower the signal. A digest of the protocol:
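Primary human umbilical vein endothelial cells in the BioMAP 4H system were dosed with test chemical, and 24 h later VEGFRII was measured by ELISA. Activity was fitted bidirectionally against DMSO as negative control and baseline.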

Read-out in experiment [4]: Human Leukocyte Antigen - DR isotype (HLADR), HLA-DRA (gene 3122)
In words: BSK_BE3C_HLADR: BioMAP Diversity Plus: BE3C Assay for Human Leukocyte Antigen - DR isotype (HLADR) Biomarker Activity (AID 2283032). The following applies: primary human bronchial epithelial cells; actives raise or lower the signal. A digest of the protocol: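 Signal came from an ELISA for HLA-DR in human bronchial epithelial primary cells harvested 24 h after treatment; gain- and loss-of-signal fitting used DMSO controls as reference.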

Read-out in experiment [5]: Vascular cell adhesion molecule 1 (VCAM1), VCAM1 (gene 7412)
Briefly: BSK_4H_VCAM1: BioMAP Diversity Plus: 4H Assay for Vascular cell adhesion molecule 1 (VCAM1) Biomarker Activity (AID 2283033).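 On outcome: cell-surface VCAM-1 protein measured by ELISA.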 The following applies: primary human endothelial cells (HUVEC); actives raise or lower the signal. A digest of the protocol: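 Endpoint derived from bidirectional fitting against DMSO controls of VCAM-1 ELISA signal in umbilical vein endothelial cells sampled at 24 h following treatment.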

Read-out in experiment [6]: Interferon-gamma inducible Protein 10 (IP10), CXCL10 (gene 3627)
In words: BSK_BE3C_IP10: BioMAP Diversity Plus: BE3C Assay for Interferon-gamma inducible Protein 10 (IP10) Biomarker Activity (AID 2283034). To be noted: primary human bronchial epithelial cells; actives raise or lower the signal. A digest of the protocol:
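Using primary human bronchial epithelial cultures, the assay captures IP-10 by ELISA one day (24 h) after exposure. Parallel SRB staining of total protein flags overt cytotoxicity. Fits run bidirectionally relative to DMSO.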

Read-out in experiment [7]: Monokine induced gamma interferon (MIG), CXCL9 (gene 4283)
In words: BSK_BE3C_MIG: BioMAP Diversity Plus: BE3C Assay for Monokine induced gamma interferon (MIG) Biomarker Activity (AID 2283035). To be noted: primary human bronchial epithelial cells; actives raise or lower the signal. A digest of the protocol: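 ELISA read-out of MIG in human lung bronchial epithelial primary cultures, 24 h post-dosing. Bidirectional curve fit vs DMSO baseline.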

Read-out in experiment [8]: Transforming growth factor beta 1 (TGFb1), TGFB1 (gene 7040)
In words: BSK_BE3C_TGFb1: BioMAP Diversity Plus: BE3C Assay for Transforming growth factor beta 1 (TGFb1) Biomarker Activity (AID 2283036;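 on outcome: TGF-b1 protein level measured by ELISA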). The following applies: primary human bronchial epithelial cells; actives raise or lower the signal. A digest of the protocol:
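In this human primary bronchial epithelial system, an ELISA quantified TGF-b1 one day after dosing. Endpoint changes in either direction were fitted relative to DMSO.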

Read-out in experiment [9]: Plasminogen activator inhibitor-1 (PAI1), SERPINE1 (gene 5054)
In words: BSK_BE3C_PAI1: BioMAP Diversity Plus: BE3C Assay for Plasminogen activator inhibitor-1 (PAI1) Biomarker Activity (AID 2283037). To be noted: primary human bronchial epithelial cells; actives raise or lower the signal. A digest of the protocol: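 PAI-1 biomarker levels in treated human bronchial epithelial cells are determined by ELISA at 24 h. Both increases and decreases relative to DMSO are fitted.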

Read-out in experiment [10]: urokinase plasminogen activator (uPA), PLAU (gene 5328)
In words: BSK_BE3C_uPA: BioMAP Diversity Plus: BE3C Assay for urokinase plasminogen activator (uPA) Biomarker Activity (AID 2283038).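 On outcome: uPA protein level quantified by ELISA in cell cultures; uPA read one day after compound addition.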 The following applies: primary human bronchial epithelial cells; actives raise or lower the signal. A digest of the protocol:
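Human primary bronchial epithelial cells were exposed to chemical for 24 h, then uPA levels were measured by ELISA. Responses were fitted bidirectionally against DMSO as negative control and baseline. Parallel SRB staining of total protein gauged overt cytotoxicity.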

The structures appear in SMILES notation. Several values for one entry are separate records, joined by “and”; a condition that tells them apart may be missing. Equal values may be shown once. Activity calls are given as the source filed them. How the source made its calls: active means hit-call score of the fitted dose curve at least 0.9, where 1 is the maximum; inactive means score below 0.9.

Our source for the outcome and AC50 values is PubChem BioAssay (EPA / NIEHS).

Usually AC50 stands for the midpoint of the concentration-response curve, whichever way the signal moves.

Regarding `CC1=C(C(=O)Nc2ccccc2)SCCO1`, the result in [1], in experiment [2], in experiment [3], in experiment [4], in experiment [5] and in experiment [6] was inactive. Also, the outcome in experiment [7], in experiment [8] and in experiment [9] was inactive. Moreover, the AC50 in experiment [10] is 3.97 µM (active).

For the molecule `CCNc1nc(Cl)nc(NCC)n1`, the result in [1], in experiment [2], in experiment [3], in [4], in experiment [5] and in experiment [6] was inactive. Further, the result in experiment [7], in experiment [8], in experiment [9] and in experiment [10] was inactive.

Take `COc1nc(NC(C)C)nc(NC(C)C)n1`: the AC50 in experiment [1] was 148 nM (active). For the same molecule, the result in [2], in experiment [3], in experiment [4], in [5], in experiment [6] and in experiment [7] was inactive. The outcome in experiment [8], in experiment [9] and in experiment [10] was inactive.

For `CNC(=O)ON=CC(C)(C)SC`, the result in experiment [1], in experiment [2], in [3], in experiment [4], in experiment [5] and in experiment [6] was inactive. Besides, the result in experiment [7], in [8], in [9] and in [10] was inactive.

For `N#CC(CCc1ccc(Cl)cc1)(Cn1cncn1)c1ccccc1` (stereo not drawn), the result in experiment [1], in experiment [2], in experiment [3], in experiment [5], in experiment [7] and in [8] was inactive. Further, the result in experiment [9] and in experiment [10] was inactive. For the same molecule, the half-maximal activity concentration (AC50) in experiment [4] is 31.2 µM (active); in experiment [6] it was 33.7 µM (active).

As for `Cc1ccc(-c2c(Cl)nc(C#N)n2S(=O)(=O)N(C)C)cc1`, the outcome in experiment [1], in [7], in experiment [8] and in experiment [10] was inactive. The AC50 in experiment [2] was 14.7 µM (active); in experiment [3], 20 µM (active); in experiment [4], 5.94 µM (active); in [5], 16.6 µM (active); in experiment [6], 6.57 µM (active); in [9], 3.97 µM (active).

As for `CC(C)C1(C)N=C(c2nc3ccccc3cc2C(=O)O)NC1=O` (stereo not drawn), the result in [1], in experiment [2], in experiment [3], in [4], in [5] and in [6] was inactive. Besides, the outcome in [7], in experiment [8], in [9] and in experiment [10] was inactive.

With `CCCN(CCC)c1c([N+](=O)[O-])cc(S(N)(=O)=O)cc1[N+](=O)[O-]`, in experiment [1], the outcome was inactive. In addition, the AC50 is 33 µM (active) [middle of 4 runs] in experiment [2]; 35 µM (active) [middle of 4 runs] in experiment [4]; 38.1 µM (active) [middle of 4 runs] in experiment [5]; 36.9 µM (active) [middle of 4 runs] in experiment [6]; 38.4 µM (active) [middle of 4 runs] in [7]; 31.3 µM (active) and 31.1 µM (active) and 36.7 µM (active) in experiment [8]. The AC50 is 34.2 µM (active) [middle of 4 runs] in experiment [9] and 33.6 µM (active) [middle of 4 runs] in experiment [10].

Take `CCOP(=S)(OCC)SCn1c(=O)oc2cc(Cl)ccc21`: the result in [1], in experiment [2], in experiment [3], in experiment [4], in experiment [6] and in experiment [7] was inactive. Further, the result in experiment [8], in experiment [9] and in [10] was inactive. The AC50 in experiment [5] is 26.1 µM (active).

Consider `COP(=S)(OC)Oc1nc(Cl)c(Cl)cc1Cl`, for which the outcome in experiment [1], in experiment [2], in experiment [3], in [4], in [6] and in [7] was inactive. For the same molecule, the result in experiment [8], in experiment [9] and in experiment [10] was inactive.

Take `COC(=O)C=C(C)OP(=O)(OC)OC`: the result in experiment [1], in experiment [2], in experiment [3], in experiment [4], in experiment [5] and in experiment [6] was inactive. In addition, the outcome in experiment [7], in [8], in experiment [9] and in [10] was inactive.

In the case of `COc1ccc(C(c2ccc(OC)cc2)C(Cl)(Cl)Cl)cc1`, the outcome in experiment [1], in experiment [2], in experiment [7], in [8] and in experiment [10] was inactive. In addition, the AC50 is 31.2 µM (active) in experiment [3]; 17.4 µM (active) in [4]; 25.1 µM (active) in experiment [5]; 32.8 µM (active) in experiment [6]; 14.3 µM (active) in experiment [9].

As to `CCNc1nc(Cl)nc(NC(C)C)n1`, the outcome in experiment [1], in [2], in experiment [3], in [4], in experiment [5] and in [6] was inactive. Also, the outcome in experiment [7], in experiment [8], in [9] and in experiment [10] was inactive.

`Fc1ccc(Oc2ccnc3cc(Cl)cc(Cl)c23)cc1`: the outcome in [1] was inactive. Moreover, the AC50 in experiment [2] was 32.1 µM (active); in experiment [3], 27.2 µM (active); in [4], 24.3 µM (active); in experiment [5], 30.1 µM (active); in [6], 28.7 µM (active); in experiment [7] it was 34.3 µM (active). The AC50 was 32.9 µM (active) in experiment [8], 30.3 µM (active) in experiment [9] and 36.5 µM (active) in experiment [10].
